Data published in PubChem BioAssay.
Several values for one entry are separate records, joined by “and”; a condition that tells them apart may be missing. Equal entries are not always repeated. Activity calls are given as the source filed them.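 The calls were made as follows: active = mean z-score across replicates of 1.96 or higher in either the MELAS or the Rieske mutant cell line; inactive = the rest.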
Also: test concentration not given here.

Experiment: sensitizers of A549 cells to miR-34 induction, primary screen, imaging, A549 dox-inducible miR-34, nuclei and caspase counts (AID 1347080)
Conditions: A549 miR-34 inducible, Hoechst nuclei count, 48 h; measured here: total cells without miR-34 induction
`c1ccc2c(CCc3ccncc3)c[nH]c2c1` gave a cell count of 8520. With `CN1CCN(Cc2ccc(-c3nc(-c4cccnc4)cc(=O)[nH]3)cc2)CC1` the cell count was 9610. In the case of `COc1ncccc1C(=O)N1CCOc2ccccc21`, the cell count is reported as 8420. `COc1ccc(F)c(-c2cccc(N)n2)c1` showed a cell count of 10300. In the case of `O=C1CN(C(=O)c2ccncc2)CCN1Cc1ccc2c(c1)OCO2`, the cell count is reported as 9890. Compound `Cc1nc(NC(=O)NCc2cccc(Cl)c2)nn1C` has a cell count of 9160. For `NC(=O)Cc1c[nH]c2ccccc12`, the cell count was 8950. With `Cc1ncsc1-c1ccn(CC(=O)Nc2ccnn2Cc2cccs2)n1` the cell count was 8190. With `Nc1ccn(C2CCC(CO)O2)c(=O)n1` (configuration not stated) the cell count was 10200 and 9350.

Experiment: survival rescue of mitochondrial mutant cells in low glucose, primary screen, MELAS cybrids, Rieske KO mouse fibroblasts, CellTiter-Glo (AID 1508586);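 also: z relative to plate mean and SD of compound and empty wells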
Conditions: MELAS cybrid survival, CellTiter-Glo 48 h, stronger effect = higher value
With `CCOC(=O)c1c(C)nn(-c2ccc(OC)cc2)c1C` the z-score was 0.662 (inactive). For `O=c1c(-c2ccc(O)cc2)coc2cc(OC3OC(CO)C(O)C(O)C3O)ccc12` (configuration not stated), the z-score was 0.694 (inactive). In the case of `O=C(O)Cc1c[nH]c2ccccc12`, the z-score is reported as -0.643 (inactive). With `O=C(O)c1cnc(-c2ccccc2)[nH]1` the z-score was -0.137 (inactive). In the case of `O=C(Nc1c[nH]c2ccccc12)c1cc(-c2ccc(F)cc2)n[nH]1`, the z-score is reported as -0.224 (inactive). With `Cc1ccc2c(C(=O)N(C)C(C)C)cc(-c3cnc(C(C)C)nc3)nc2c1` the z-score was 0.549 (inactive). With `COc1cc(F)c(-c2nc3c(cnn3Cc3cccs3)[nH]2)c(F)c1` the z-score was -0.593 (inactive). In the case of `Cc1ccc(Sc2cccc3nc(N)nc(N)c23)cc1`, the z-score is reported as 0.0344 (inactive). With `CCn1c2ccccc2c2cc(CNC)ccc21` the z-score was 0.644 (inactive). In the case of `CN(C)C(=O)CN(C)C(=O)c1cccc(Nc2ncnc3c2cnn3C)c1`, the z-score is reported as 0.0352 (inactive). With `Cn1c(=O)c2c(nc(N3CCNCC3)n2Cc2ccccc2)n(C)c1=O` the z-score was -1.69 (inactive). With `O=c1cc(-c2ccccc2)oc2ccccc12` the z-score was 2.28 (active). With `O=c1[nH]c(=O)c2[nH]cnc2[nH]1` the z-score was 0.44 (inactive). With `Cc1ccc(-n2cc(-c3nc4c(cnn4Cc4cccnc4)[nH]3)cn2)cc1` the z-score was 0.697 (inactive). With `CN(C)c1ccc(N=Nc2ccccc2C(=O)O)cc1` the z-score was -1.2 (inactive). In the case of `CCCn1ncc(-c2ccnc(NCc3cc(CC)no3)n2)c1C`, the z-score is reported as -0.178 (inactive). With `CCc1nc(NC(=O)NC(c2ccccc2)c2ccccc2)nn1C` the z-score was -0.352 (inactive). For `NS(=O)(=O)c1ccc(CCC(=O)O)cc1`, the z-score was 0.234 (inactive). In the case of `O=C(O)CCCCc1ccccc1`, the z-score is reported as 0.335 (inactive). With `O=c1[nH]cnc2c1ncn2C1CCC(CO)O1` (configuration not stated) the z-score was -0.36 (inactive). With `Cc1cc(-c2cnn(C)c2)nc(N)n1` the z-score was -0.132 (inactive). For `O=C(O)c1ccccc1C(=O)O`, the z-score was -0.0339 (inactive). For `O=C(O)c1cnn(-c2ccccc2)c1`, the z-score was -0.738 (inactive). With `CC1OC(OCC2OC(Oc3c(-c4ccc(O)c(O)c4)oc4cc(O)cc(O)c4c3=O)C(O)C(O)C2O)C(O)C(O)C1O` (configuration not stated) the z-score was -0.328 (inactive). For `O=C1CCCc2occ(C(=O)N3CCc4[nH]nc(Cc5ccccc5)c4C3)c21`, the z-score was -0.275 (inactive). For `CC(=O)NCC1CN(c2ccc(N3CCOCC3)c(F)c2)C(=O)O1` (configuration not stated), the z-score was -0.285 (inactive). In the case of `Cc1cc2nc3[nH]c(=O)[nH]c(=O)c3nc2cc1C`, the z-score is reported as 1.63 (inactive). In the case of `Cc1nn(C)cc1-c1ccnc(NCc2nc(-c3ccccc3)no2)n1`, the z-score is reported as -0.588 (inactive). For `CCCc1cn(CC2CCCN(C(=O)c3nc4ncccn4n3)C2)nn1` (configuration not stated), the z-score was -0.289 (inactive). For `Cc1cn(C2C=CC(CO)O2)c(=O)[nH]c1=O` (configuration not stated), the z-score was -0.48 (inactive). With `c1ccc2c(CCc3ccncc3)c[nH]c2c1` the z-score was 1.96 (inactive). In the case of `CN1CCN(Cc2ccc(-c3nc(-c4cccnc4)cc(=O)[nH]3)cc2)CC1`, the z-score is reported as -0.317 (inactive). In the case of `COc1ncccc1C(=O)N1CCOc2ccccc21`, the z-score is reported as 0.0792 (inactive). For `COc1ccc(F)c(-c2cccc(N)n2)c1`, the z-score was -0.0723 (inactive). With `O=C1CN(C(=O)c2ccncc2)CCN1Cc1ccc2c(c1)OCO2` the z-score was -0.12 (inactive). For `Cc1nc(NC(=O)NCc2cccc(Cl)c2)nn1C`, the z-score was 7.52 (active). For `NC(=O)Cc1c[nH]c2ccccc12`, the z-score was 0.728 (inactive). In the case of `Cc1ncsc1-c1ccn(CC(=O)Nc2ccnn2Cc2cccs2)n1`, the z-score is reported as -0.383 (inactive). With `Nc1ccn(C2CCC(CO)O2)c(=O)n1` (configuration not stated) the z-score was -0.101 (inactive).

Same assay, conditions: Rieske KO mouse fibroblast survival, CellTiter-Glo 72 h
`CCOC(=O)c1c(C)nn(-c2ccc(OC)cc2)c1C` gave a z-score of 0.769. For `O=c1c(-c2ccc(O)cc2)coc2cc(OC3OC(CO)C(O)C(O)C3O)ccc12` (configuration not stated), the z-score was -0.345. Work on `O=C(O)Cc1c[nH]c2ccccc12` yielded a z-score of -0.265. Compound `O=C(O)c1cnc(-c2ccccc2)[nH]1` has a z-score of -0.215. For `O=C(Nc1c[nH]c2ccccc12)c1cc(-c2ccc(F)cc2)n[nH]1`, the z-score was 0.73. In the case of `Cc1ccc2c(C(=O)N(C)C(C)C)cc(-c3cnc(C(C)C)nc3)nc2c1`, the z-score is reported as 0.778. Work on `COc1cc(F)c(-c2nc3c(cnn3Cc3cccs3)[nH]2)c(F)c1` yielded a z-score of -0.339. In the case of `Cc1ccc(Sc2cccc3nc(N)nc(N)c23)cc1`, the z-score is reported as 0.646. `CCn1c2ccccc2c2cc(CNC)ccc21` showed a z-score of -0.0619. Compound `CN(C)C(=O)CN(C)C(=O)c1cccc(Nc2ncnc3c2cnn3C)c1` has a z-score of -0.276. Compound `Cn1c(=O)c2c(nc(N3CCNCC3)n2Cc2ccccc2)n(C)c1=O` has a z-score of -0.314. With `O=c1cc(-c2ccccc2)oc2ccccc12` the z-score was 0.116. With `O=c1[nH]c(=O)c2[nH]cnc2[nH]1` the z-score was -0.148. Work on `Cc1ccc(-n2cc(-c3nc4c(cnn4Cc4cccnc4)[nH]3)cn2)cc1` yielded a z-score of 0.0385. With `CN(C)c1ccc(N=Nc2ccccc2C(=O)O)cc1` the z-score was 0.626. Compound `CCCn1ncc(-c2ccnc(NCc3cc(CC)no3)n2)c1C` has a z-score of -0.0436. Work on `CCc1nc(NC(=O)NC(c2ccccc2)c2ccccc2)nn1C` yielded a z-score of -0.694. Compound `NS(=O)(=O)c1ccc(CCC(=O)O)cc1` has a z-score of -0.0972. Compound `O=C(O)CCCCc1ccccc1` has a z-score of -0.289. In the case of `O=c1[nH]cnc2c1ncn2C1CCC(CO)O1` (configuration not stated), the z-score is reported as 0.371. `Cc1cc(-c2cnn(C)c2)nc(N)n1` showed a z-score of -0.642. With `O=C(O)c1ccccc1C(=O)O` the z-score was -0.338. Work on `O=C(O)c1cnn(-c2ccccc2)c1` yielded a z-score of 0.631. `CC1OC(OCC2OC(Oc3c(-c4ccc(O)c(O)c4)oc4cc(O)cc(O)c4c3=O)C(O)C(O)C2O)C(O)C(O)C1O` (configuration not stated) gave a z-score of -0.0914. `O=C1CCCc2occ(C(=O)N3CCc4[nH]nc(Cc5ccccc5)c4C3)c21` gave a z-score of -0.284. With `CC(=O)NCC1CN(c2ccc(N3CCOCC3)c(F)c2)C(=O)O1` (configuration not stated) the z-score was 0.466. Work on `Cc1cc2nc3[nH]c(=O)[nH]c(=O)c3nc2cc1C` yielded a z-score of 0.292. `Cc1nn(C)cc1-c1ccnc(NCc2nc(-c3ccccc3)no2)n1` gave a z-score of 1.31. Compound `CCCc1cn(CC2CCCN(C(=O)c3nc4ncccn4n3)C2)nn1` (configuration not stated) has a z-score of -0.243. In the case of `Cc1cn(C2C=CC(CO)O2)c(=O)[nH]c1=O` (configuration not stated), the z-score is reported as 0.518. `c1ccc2c(CCc3ccncc3)c[nH]c2c1` showed a z-score of -0.242. For `CN1CCN(Cc2ccc(-c3nc(-c4cccnc4)cc(=O)[nH]3)cc2)CC1`, the z-score was -0.261. Compound `COc1ncccc1C(=O)N1CCOc2ccccc21` has a z-score of -0.0817. `COc1ccc(F)c(-c2cccc(N)n2)c1` showed a z-score of -0.237. Compound `O=C1CN(C(=O)c2ccncc2)CCN1Cc1ccc2c(c1)OCO2` has a z-score of -0.568. In the case of `Cc1nc(NC(=O)NCc2cccc(Cl)c2)nn1C`, the z-score is reported as 0.00105. In the case of `NC(=O)Cc1c[nH]c2ccccc12`, the z-score is reported as -0.479. Work on `Cc1ncsc1-c1ccn(CC(=O)Nc2ccnn2Cc2cccs2)n1` yielded a z-score of -0.375. `Nc1ccn(C2CCC(CO)O2)c(=O)n1` (configuration not stated) showed a z-score of 0.566.
